Myeloid diff MLP = myeloid differentiation induction; 1% of 360,000 active; ER-HoxA9 myeloid progenitors, lysozyme-GFP differentiation, flow cytometry; AID 624256; calls only at 10 µM;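 active = normalized GFP-positive differentiation at or above the plate's own cutoff, the solvent-only control mean plus 3 SD; inconclusive = no clear call, values can overlap the other calls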;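 also: cells exposed to compound for four days before flow analysis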
NPR1 activator = GC-A (human) enzyme activation | P16066 | HEK293 GC-A cells, cGMP TR-FRET, EC30 ANP; 0% at EC30 ANP, 100% saturating ANP | 0.14% of 370,000 active | AID 1671463 | activation, % at 10 µM; in the data active = activation above about 40%
GC-B act = GC-B (human) receptor activation; P20594; HEK293-GC-B cells, CNP EC30, cGMP TR-FRET; 0% at EC30 CNP, 100% saturating CNP; activation, % at 10 µM; 0.11% of 370,000 active;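 active = activation at 10 µM reaching about 35% in either raw or pattern-adjusted values, limit read from the data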
Granule exo inh = blocks lytic granule exocytosis. TALL-104 LAMP-1 surface exposure, flow cytometry; cells stimulated with thapsigargin and PMA. 0.66% of 360,000 active. inhibition, % at 10 µM;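 active = inhibition above about 55%, limit read from the data; inconclusive = no clear call, values can overlap the other calls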
Numbers without * were called inactive; i = inactive; ? = inconclusive; · = no result given; + = active, no number. Compounds with a hit are over-represented: about 1.8% of the library has one in this group of screens.

SMILES | Myeloid diff MLP | NPR1 activator | GC-B act | Granule exo inh
O=C1NC(=O)C(=Cc2ccc(SC3CCCCC3)o2)C(=O)N1 | i | 55* | 17 | 4
COc1ccc(CN2Cc3cnnn3-c3ccccc3C2c2ccccc2)cc1 (centres undefined) | + | -1 | 8 | 16
Cc1ccc(S(=O)(=O)N2Cc3cnnn3-c3ccccc3C2C#N)cc1 (centres undefined) | + | -1 | 1 | -2
Nc1ccc2ccc3cccc[n+]3c2c1 | + | 18 | -3 | 21
COc1cc2c(cc1O)C[C@H]1c3c(cc(O)c(OC)c3-2)CCN1C | i | -3 | -10 | -1
COc1ccc2c(c1)c(CCN)c(C)n2Cc1ccccc1 | i | -22 | -26 | 25
O=P1(NCCCn2cc[n+](Cc3nc4ccccc4[nH]3)c2)C=C(c2ccccc2)OC(c2ccccc2)=C1 | i | -2 | -2 | 20
Cn1c(O)c(/C=C/C=Nc2ccccc2)c(=O)n(C)c1=S | + | 5 | -1 | -3
COCCOC(=O)c1c(C)oc2ccc(OC(=O)N(C)C)cc12 | i | 0 | 0 | 2
O=C(NCCN1CCC2(CC1)C(=O)NCN2c1ccccc1)c1cccnc1Cl | · | -1 | -1 | ·
O=C1NC(=O)C(CCc2ccncc2)(Cc2ccc3c(c2)OCO3)C(=O)N1CCc1ccccc1 (centres undefined) | + | 2 | -7 | 42
COc1ccc(Cc2cn(C)c(N)n2)cc1 | · | 2 | 4 | ·
CC(C)c1ccc(C2NCc3ccccc3-n3cccc32)cc1 (centres undefined) | i | -32 | -12 | 39
COc1ccc2c3c([nH]c2c1)C(C)NCC3 (centres undefined) | + | 4 | -1 | 0
O=C1C2CC=CCC2C(=O)N1SC(Cl)(Cl)Cl (centres undefined) | · | 30 | 22 | ·
CN(C(=O)Cc1ccc2c(c1)OCO2)C1CCCN(Cc2ccccc2F)C1 (centres undefined) | i | 2 | -1 | -5
Cn1cccc1/C=C1/C(=O)NC(=S)N(Cc2ccc(F)cc2)C1=O | i | -47 | -4 | 58*
CN1C(=O)C(=Cc2ccc(N3CCOCC3)o2)C(=O)N(C)C1=O | i | -6 | -6 | -1
CCc1ccc(N2C(=O)NC(=O)/C(=C\C=C\c3ccco3)C2=O)cc1 | i | 2 | -4 | 76*
CC(c1ccccc1)n1cc(C(=O)NC2CCCC2)nn1 (centres undefined) | · | 3 | 7 | ·
O=C(COc1ccccc1)c1cn(Cc2ccccc2)c2ccccc12 | + | 3 | -2 | -1
Cc1ccc(NC(=O)CC[C@H]2O[C@@H](n3cnc4c(NC(=O)c5ccccc5)ncnc43)[C@H](O)[C@@H]2O)cc1C | i | 2 | -1 | -2
CCN(CC)CCCN=Cc1c(O)n(-c2ccccc2F)c(=O)[nH]c1=O | i | -2 | -5 | -1
CN1C(=O)C(=Cc2ccc(N3CCCCCC3)o2)C(=O)N(C)C1=S | + | 4 | -3 | 0
O=C(Cn1ncc2c3ccccc3n(Cc3ccccc3F)c2c1=O)N1CCC2(CC1)OCCO2 | i | 29 | 42* | 0
SMILES | Myeloid diff MLP | NPR1 activator | GC-B act | Granule exo inh
CC(C)N1CC=C(c2c[nH]c3ccccc23)CC1 | + | -13 | -5 | -2
O=C1NC(=S)NC(=O)C1=Cc1ccc(OCc2ccccc2)cc1 | i | 3 | 4 | -11
CC1=C(O)C(=O)C=C2C1=CC=C1C2(C)CCC2(C)C3CC(C)(C(=O)O)CCC3(C)CCC12C (centres undefined) | ? | 3 | 1 | 106*
COC(=O)C1=C(c2ccc(OC(F)(F)F)cc2)C[C@@H]2CC[C@H]1N2C(=O)NCC1CC1 | i | 0 | 126* | -1
O=C(O)c1nn(Cc2ccc(Cl)cc2Cl)c2ccccc12 | i | -1 | -3 | -2
CCCCn1c(O)c(C(=O)/C=C/c2c[nH]c3ccccc23)c(=O)[nH]c1=O | + | -6 | 2 | -3
Cc1c(Br)c(=O)oc2cc(OCC(=O)N3C[C@H]4C[C@@H](C3)c3cccc(=O)n3C4)ccc12 | i | 4 | -7 | -1
C=C1C(=O)OC2CCN3CC=C(COC(=O)C(C)(O)C4(CO4)C1C)C23 (centres undefined) | i | 4 | -2 | -1
C[n+]1c(-c2ccccc2)c2cc(N)ccc2c2ccc(N)cc21 | + | -19 | -14 | 5
CC1=CC(=O)C2=C(C)C[C@H](O)[C@@H]3[C@H](OC(=O)[C@H]3C)[C@@H]12 | i | -4 | 1 | 8
CN(C)C(=S)SSC(=S)N(C)C | + | 18 | 16 | 41
O=c1cc(C(F)(F)F)c2cc3c4c(c2o1)CCCN4CCC3 | + | 7 | 3 | -1
CC(C)CN1Cc2ccccc2-n2nncc2C1 | i | 7 | 0 | 1
COc1cccc(C(c2nnnn2-c2ccc3c(c2)OCCO3)N2CCC(n3c(=O)[nH]c4ccccc43)CC2)c1OC (centres undefined) | + | -7 | -2 | -1
O=C(O)c1nn(Cc2ccc(Cl)cc2)c2ccccc12 | + | -7 | -1 | 0
COc1ccc(OC(=O)N(C)C[C@H]2OCc3cnnn3CCCC(=O)N([C@H](C)CO)C[C@@H]2C)cc1 | i | 1 | 4 | 0
Cc1cc(OCC(=O)NCc2ccc(S(N)(=O)=O)cc2)c2c3c(c(=O)oc2c1)CCC3 | i | -2 | -6 | -7
N#Cc1ccc(NC(=S)N2Cc3cc(Br)ccc3-n3nncc3C2)cc1 | · | -14 | -8 | ·
CC(C)CCOP(N)(=O)Oc1ccccc1Cl (centres undefined) | i | 1 | 3 | 6
CN1CCc2cc(O)cc3c2[C@H]1Cc1ccc(O)c(O)c1-3 | i | -8 | -8 | 60*
O=C(NC1CN2CCC1CC2)c1cc(-c2ccc(Cl)cc2)nc2ccccc12 (centres undefined) | · | -7 | 0 | ·
O=C1NC(=S)SC1=Cc1ccc(N(CCCl)CCCl)cc1 | + | -2 | -4 | 11
COc1ccc(-n2c(O)c(/C=C3\C=Nc4ccc(Br)cc43)c(=O)[nH]c2=O)cc1 | i | 41* | 30 | -17
CNC(=O)Oc1ccc2c(c1)C(=O)c1ccccc1CO2 | + | -1 | -2 | 0
COC(=O)C1=C(c2cc3ccccc3s2)C[C@@H]2CC[C@H]1N2C(=O)NC1CC1 | i | -6 | 3 | -4
SMILES | Myeloid diff MLP | NPR1 activator | GC-B act | Granule exo inh
COC(=O)C1=C(c2ccc(F)cc2OCc2ccccc2)C[C@@H]2CC[C@H]1N2C(=O)NC1CCN(Cc2ccccc2)CC1 | i | -5 | -6 | -2
CC(C)c1ccc(N2C(=O)NC(=O)/C(=C/C=C/c3ccco3)C2=O)cc1 | + | 0 | -7 | 6
Cc1[nH]c2ccccc2c1CCCNC1CCCCC1 | + | -11 | -9 | -3
CN(CC1COc2ccccc2O1)c1nc(-c2cccnc2)nc2ccccc12 (centres undefined) | i | 12 | 0 | 87*
COC(=O)C1=C(c2ccccc2OCc2ccccc2)C[C@@H]2CC[C@H]1N2C(=O)NC1CCN(Cc2ccccc2)CC1 | + | -4 | -6 | -13
Cc1[nH]n(-c2ccccc2)c(=O)c1C(c1ccc([N+](=O)[O-])cc1)c1c(C)[nH]n(-c2ccccc2)c1=O | i | · | · | 0
